PubChem BioAssay (NCATS)
Inconclusive results are not listed. Active and inactive are the calls of the source. Calls come from the whole dose curve; as a rule, active = well fitted inhibition curve with a large enough effect; inconclusive = small, poorly fitted or top-dose-only effect; inactive = flat fitted curve, though single readings scatter.

Tests used:
Assay in all cases: qHTS profiling for inhibitors of Plasmodium falciparum proliferation (AID 504749); note: nearly all actives have a fitted effect of over 60% in size
CP238 = details: P. falciparum in erythrocytes, SYBR Green DNA, 72 h; series mostly up to 28.7 µM
Method in brief: (§1)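 SYBR Green fluorescence (ex 485 nm, em 535 nm) reports parasite DNA after 72 h compound exposure of infected red cells at 0.3% parasitemia, 2.5% hematocrit; signal normalized to 0.29 uM artemisinin and vehicle wells.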

CP247 = details: P. falciparum in erythrocytes, SYBR Green DNA, 72 h; series mostly up to 28.7 µM
Method in brief: as §1

CP250 = details: P. falciparum in erythrocytes, SYBR Green DNA, 72 h; series mostly up to 12.8 µM
Method in brief: as §1

CP252 = details: P. falciparum in erythrocytes, SYBR Green DNA, 72 h; series mostly up to 12.8 µM
Method in brief: as §1

CP256 = details: P. falciparum in erythrocytes, SYBR Green DNA, 72 h; series mostly up to 28.7 µM
Method in brief: as §1

CP262 = details: P. falciparum in erythrocytes, SYBR Green DNA, 72 h; series mostly up to 28.7 µM
Method in brief: as §1

CP268 = details: P. falciparum in erythrocytes, SYBR Green DNA, 72 h; series mostly up to 28.7 µM
Method in brief: as §1

CP269 = details: P. falciparum in erythrocytes, SYBR Green DNA, 72 h; series mostly up to 28.7 µM
Method in brief: as §1

CP286 = details: P. falciparum in erythrocytes, SYBR Green DNA, 72 h; series mostly up to 28.7 µM
Method in brief: as §1

CP291 = details: P. falciparum in erythrocytes, SYBR Green DNA, 72 h; series mostly up to 28.7 µM
Method in brief: as §1

CP297 = details: P. falciparum in erythrocytes, SYBR Green DNA, 72 h; series mostly up to 28.7 µM
Method in brief: as §1

CP305 = details: P. falciparum in erythrocytes, SYBR Green DNA, 72 h; series mostly up to 28.7 µM
Method in brief: as §1

CP315 = details: P. falciparum in erythrocytes, SYBR Green DNA, 72 h; series mostly up to 28.7 µM
Method in brief: as §1

CP325 = details: P. falciparum in erythrocytes, SYBR Green DNA, 72 h; series mostly up to 28.7 µM
Method in brief: as §1

CP329 = details: P. falciparum in erythrocytes, SYBR Green DNA, 72 h; series mostly up to 28.7 µM
Method in brief: as §1

DFO2036 = details: P. falciparum in erythrocytes, SYBR Green DNA, 72 h; series mostly up to 28.7 µM
Method in brief: as §1

DIV17 = details: P. falciparum in erythrocytes, SYBR Green DNA, 72 h; series mostly up to 28.7 µM
Method in brief: as §1

DIV30 = details: P. falciparum in erythrocytes, SYBR Green DNA, 72 h; series mostly up to 28.7 µM
Method in brief: as §1

Dd2 = details: P. falciparum in erythrocytes, SYBR Green DNA, 72 h; series mostly up to 28.7 µM
Method in brief: as §1

FAB9 = details: P. falciparum in erythrocytes, SYBR Green DNA, 72 h; series mostly up to 28.7 µM
Method in brief: as §1

HB3 = details: P. falciparum in erythrocytes, SYBR Green DNA, 72 h; series mostly up to 28.7 µM
Method in brief: as §1

ICS = details: P. falciparum in erythrocytes, SYBR Green DNA, 72 h; series mostly up to 28.7 µM
Method in brief: as §1

JCK = details: P. falciparum in erythrocytes, SYBR Green DNA, 72 h; series mostly up to 28.7 µM
Method in brief: as §1

N140 = details: P. falciparum in erythrocytes, SYBR Green DNA, 72 h; series mostly up to 28.7 µM
Method in brief: as §1

P93_24 = details: P. falciparum in erythrocytes, SYBR Green DNA, 72 h; series mostly up to 28.7 µM
Method in brief: as §1

P94_40 = details: P. falciparum in erythrocytes, SYBR Green DNA, 72 h; series mostly up to 28.7 µM
Method in brief: as §1

PC15 = details: P. falciparum in erythrocytes, SYBR Green DNA, 72 h; series mostly up to 28.7 µM
Method in brief: as §1

SC27B = details: P. falciparum in erythrocytes, SYBR Green DNA, 72 h; series mostly up to 28.7 µM
Method in brief: as §1

TAB113 = details: P. falciparum in erythrocytes, SYBR Green DNA, 72 h; series mostly up to 28.7 µM
Method in brief: as §1

W2 = details: P. falciparum in erythrocytes, SYBR Green DNA, 72 h; series mostly up to 12.8 µM
Method in brief: as §1

Measured: Potency
Potency is the fitted concentration of half-maximal effect.

CC(=O)OC1C[C@H](O[C@@H]2C(O)C[C@H](O[C@@H]3C(O)C[C@@H](OC4CC[C@]5(C)C(CCC6C5CC(O)[C@@]5(C)C(C7=CC(=O)OC7)CC[C@@]65O)C4)OC3C)OC2C)O[C@H](C)[C@H]1O[C@H]1OC(CO)C(O)C(O)C1O (stereo not given in full)
active: DIV17 13.5 µM | HB3 12.6 µM | ICS 5.62 µM | P93_24 12.6 µM | PC15 5.01 µM | W2 13.5 µM
inactive: all other assays above
